# Test results from PubChem BioAssay AID2806 (Sanford-Burnham Center for Chemical Genomics, 2010).
# Out of some 330,000 compounds screened, about 660 (0.2%) were called active. The sample as a whole holds a higher share of actives than the screen did. Unmarked numbers belong to inactive results.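 Rule for the calls: active = inhibition of at least 40% at 10 µM in the primary screen; inactive = the rest.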
# Test system: intestinal alkaline phosphatase [Mus musculus]
# Experiment: mouse intestinal phosphatase enzyme inhibition – biochemical, luminescence, uHTS, primary screen (AID 2806);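 note: plate controls were DMSO with enzyme for no effect and no enzyme wells for full effect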
# Details: purified mouse IAP, CDP-Star luminescence, 30 min; at 10 µM; stronger effect = higher value
row,SMILES,inhibition
1,COc1cccc(/C=N\NC(=O)C2=NNC(=O)C2C)c1O (centres undefined),61.4% (active)
2,O=C1N[C@H](Cc2ccccc2)C(=O)N[C@H]1Cc1cn(S(=O)(=O)c2ccccc2)c2ccccc12,-8%
3,O=[N+]([O-])c1cc(Cl)cc(/C=N/NC(=S)Nc2cc(S(=O)(=O)N3CCOCC3)ccc2Cl)c1O,40.5% (active)
4,Fc1ccc(Nc2nnns2)cc1,7.1%
5,Clc1ccccc1CSc1nnc(-c2ccco2)c(-c2ccco2)n1,60.4% (active)
6,COc1ccccc1CNC(=O)CSc1nc(=O)n(Cc2ccncc2)c2c1CCC2,-1.4%
7,CC(/C=C/C1(O)C(C)CC(=O)CC1(C)C)OC1OC(CO)C(O)C(O)C1O (centres undefined),41.9% (active)
8,CCN(C[C@H]1N[C@@](CC)(C(=O)OC)[C@H]2C(=O)N(C)C(=O)[C@@H]12)C(=O)Nc1ccc(F)cc1,2.6%
9,C=CCn1c(SCc2nnc(-c3ccccc3)o2)nnc1C(O)c1ccccc1 (centres undefined),-0.4%
10,CCNC(=O)N1CCN(S(=O)(=O)c2ccc3c(c2)OCCCO3)CC1,-17.6%
11,O=C(Nc1ncc2c(n1)CC(c1ccco1)CC2=O)c1ccc(Cl)cc1 (centres undefined),0.8%
12,O=C(CCSCCc1ccccn1)Nc1nccs1,-7%
13,Cn1c(SCC(=O)Nc2ccc(N3CCOCC3)cc2)nnc1C(F)(F)F,-6.7%
14,COc1cccc(CCNC(=O)c2cccc(NC(=O)C3=C(C)OCCS3)c2)c1,-9.8%
15,COc1cc(CN2CCNC(=O)C2CC(=O)NCCc2ncccc2C)cc(OC)c1 (centres undefined),5.5%
16,S=C(NCc1ccco1)NCc1ccccc1Cl,-1%
17,O=C(Nc1nc(-c2ccco2)c(-c2ccco2)s1)c1ccco1,64.2% (active)
18,Cc1ccccc1C(OCCN(C)C)C1CCCCC1 (centres undefined),-6%
19,CCNc1c(NS(=O)(=O)c2ccc(C3CCCCC3)cc2)c(=O)oc2ccccc12,6%
20,CCCC(=O)Nc1ccc(C(=O)NCCCn2ccnc2)cc1,-4.6%
21,C=CC1C(OC2OC(CO)C(O)C(O)C2O)OC=C(C(=O)OC)C1CC1CC(=O)CC(CC(=O)CCc2ccc(O)cc2)O1 (centres undefined),6.5%
22,C=CCC(NC(=O)Cc1ccccc1)C(=O)NCCC (centres undefined),-3.3%
23,CCc1nc2nc(C)c(NS(=O)(=O)c3ccc4c(c3)CCCC4)c(=O)n2[nH]1,8.4%
24,O=C(CNS(=O)(=O)c1ccccc1)N1CCN(C(=O)c2ccco2)CC1,2.1%

row,SMILES,inhibition
1,O=C(NCc1cc(C(F)(F)F)cc(C(F)(F)F)c1)C1CC(c2cccc(F)c2)=NO1 (centres undefined),-2.8%
2,O=c1ccc2c(-c3ccccc3S(=O)(=O)O)c3ccc(O)c(O)c3oc-2c1O,64.9% (active)
3,CCCCn1c(N)c(N(CCOC)C(=O)c2oc3ccc(OC)cc3c2C)c(=O)[nH]c1=O,-5.8%
4,COc1cc(C2CC(=O)c3cnc(NC(C)=O)nc3C2)cc(OC)c1OC (centres undefined),6.1%
5,NC(=O)C1CCCN(CC(=O)N2CCN(c3ccccc3)CC2)C1 (centres undefined),15%
6,CCCCN(C)CCNC(=O)C1CCCN(S(=O)(=O)c2cccc3nsnc23)C1 (centres undefined),4.9%
7,CC(C)(C)NC(=O)NC(=O)COC(=O)Cn1c(C(F)(F)F)nc2ccccc21,3.3%
8,COc1ccc(NC(=O)CSc2nnc(C3CC3)n2C)cc1S(=O)(=O)N1CCCCC1,-4.3%
9,Brc1cnc2ccccc2c1N1CCCCC1,-0.5%
10,CC(=O)Nc1ccc(NS(=O)(=O)c2ccc3c(c2)NC(=O)CC(=O)N3)cc1,1.9%
11,CC(=O)Nc1ccc(C(=O)/C=C/c2ccc[nH]2)cc1,1.1%
12,C[C@H]1CN([C@@H](C)CO)C(=O)Cc2cc(NC(=O)Cc3ccccc3)ccc2O[C@H]1CN(C)S(=O)(=O)c1cccs1,-5.4%
13,COc1cc(/C=N/NC(=O)CCc2n[nH]c(=O)[nH]c2=O)ccc1O,-0.9%
14,O=C(/C=C/Nc1ccc(S(=O)(=O)Nc2cnc3ccccc3n2)cc1)c1cccnc1,10%
15,CCN(c1ccccc1)S(=O)(=O)c1ccc(N)cc1,-11.2%
16,Nc1ccc2nc3c(=O)[nH]c(=S)[nH]c3nc2c1,70.9% (active)
17,CC(NC(=O)c1ccccc1C(=O)O)c1ccc(-n2ccnc2)cc1 (centres undefined),0.1%
18,CC(=O)Nc1ccc(NC(=O)C(NS(=O)(=O)c2ccc3c(c2)OCCO3)C(C)C)cc1 (centres undefined),3.4%
19,CCOC(=O)C(NS(=O)(=O)c1ccc(C)cc1)(C(F)(F)F)P(=O)(OCC(C)C)OCC(C)C (centres undefined),2.8%
20,CC(=O)c1c(C)n([O-])c2ccccc2[n+]1=O,0.9%
21,C=CCN1CC(C)/C(=N\O)CC1C (centres undefined),0.1%
22,CCC(=O)c1ccc(OCC(=O)OCC(=O)N2CCc3ccccc3C2)cc1,2.5%
23,Cc1ccc(N=C2NC(=O)/C(=C/C=C/c3ccco3)S2)cc1C,56% (active)
24,Cc1ccc(-c2nn(-c3ccccc3)cc2/C=C2\SC(=S)N(CCCCCC(=O)O)C2=O)o1,14.7%

row,SMILES,inhibition
1,NC(=O)c1ccsc1NC(=O)c1ccco1,0.1%
2,Cc1ccc(C(=O)N/N=C/c2sc(=O)n(Cc3cccc(C(=O)O)c3)c2Cl)cc1,11.7%
3,COc1ccc(OC)c(Nc2nc(-c3ccc(O)c(O)c3)cs2)c1,68.7% (active)
4,CCc1ccc(CN(C)Cc2nc(Cc3ccccc3)no2)nc1,-1.4%
5,C=CCNC(=S)NNC(=O)COc1c(Cl)cc(Cl)cc1Cl,2.2%
6,CCCCNc1ccc(C(=O)Nc2cccc(C)n2)cc1[N+](=O)[O-],15.5%
7,CCn1c(C)c(C)c2cc(C(=O)N3CCN(c4cccc(C)c4C)CC3)ccc21,1.5%
8,CC(C)OC(=O)c1cc(NC(=O)C2C3CCC(O3)C2C(=O)O)cc(C(=O)OC(C)C)c1 (centres undefined),7.3%
9,O=C(c1ccc(Cl)cc1)N1N=C(c2ccccn2)CC1(O)C(F)(F)F (centres undefined),-4%
10,COc1cc(/C=N\Nc2nc(-c3cccs3)c(NC(C)=O)s2)ccc1O,41% (active)
11,O=C(CCCN1C(=O)/C(=C/c2cccs2)SC1=S)Nc1ccc(O)cc1,10.9%
12,O=S(=O)(c1ccc(NC(=S)NN=C(C2CC2)C2CC2)cc1)N1CCOCC1,37.7%
13,Cc1cc(NC(=O)/C=C/C(=O)N(CC(=O)NC2CCCC2)c2ccc(F)cc2)no1,5.2%
14,COc1ccc(NC(=O)C2CCC(CNc3c(N4CCCCC4)c(=O)c3=O)CC2)c(OC)c1 (centres undefined),-14.9%
15,CNS(=O)(=O)c1ccc(C(=O)NCC(=O)NCCc2ccc3c(c2)OCCO3)cc1,-6.6%
16,Nc1ccc(-n2nncc2-c2ccco2)cc1,-3.6%
17,CC(C)Oc1ccc(CCc2nnc(SCC(=O)O)n2-c2ccccc2)cc1,3.2%
18,Fc1ccccc1/C=C1\CCCC2=C1Nc1ncnn1C2c1ccccc1F (centres undefined),0%
19,CN(c1ccccc1)S(=O)(=O)c1ccc2[nH]c(=O)[nH]c2c1,6.6%
20,CCc1nnc(SCc2cccc(F)c2)nc1CC,4.4%
21,O=C(NCCOc1cccnc1)c1ccc(OC2CCN(Cc3ccccn3)CC2)cc1,4.2%
22,Cc1ccccc1CN1C[C@@H]2C[C@@H](c3ccc4nsnc4c3)N3CCC[C@@]23C1=O,4%
23,CC(=O)N1CC[n+]2c(-c3ccc([N+](=O)[O-])cc3)csc21,7.9%
24,CC1(C)S[C@@H]2[C@H](N=CN3CCCCCC3)C(=O)N2[C@H]1C(=O)O,-8.2%

row,SMILES,inhibition
1,O=C(CS(=O)(=O)c1ccccc1)Nc1ccc(S(=O)(=O)Nc2ccccn2)cc1,6.7%
2,COc1cccc(N(C(=O)CNC(=O)c2ccco2)C(C(=O)NC2CCCCC2)c2cccnc2)c1 (centres undefined),-11.8%
3,CN(/C(=N/S(=O)(=O)c1cccs1)c1ccccc1)c1ccc(O)cc1,-15.8%
4,Cc1n[nH]c(=O)c2c(NC(=O)CSc3ccccc3F)oc(C)c12,-5.6%
5,Cc1occc1-c1nnc(SCC(=O)NC2CCCCC2)o1,-1.8%
6,O=C(O)C1OC(C(=O)O)C2C1C(F)(F)C2(F)F (centres undefined),-3.4%
7,COc1ccc(OC)c(-n2c(-c3ccn[nH]3)n[nH]c2=S)c1,-6.5%
8,COC(=O)CN(c1nc(C)c(Cl)c(OC)n1)S(=O)(=O)c1ccc(C)cc1,0.2%
9,Cc1ccccc1CN1CCC(C(=O)Nc2ccc(Oc3cccnc3)cc2)CC1,-39.6%
10,COc1cc(/C=C/C(=O)O)cc(S(=O)(=O)Nc2ccccc2C(=O)NCCc2ccccc2)c1OC,-5.2%
11,Cc1nc(C(=O)N2CCCC(C(=O)c3ccc(Cl)cc3)C2)cs1 (centres undefined),0.3%
12,Cc1ccc(CNC(=O)C2CCCN2S(=O)(=O)c2ccc3c(c2)C(C)(C)C(=O)N3C)cc1 (centres undefined),-1%
13,Cc1cccc(-c2nc(CS(=O)CC(=O)NC(C)CCc3ccccc3)c(C)o2)c1 (centres undefined),-5%
14,O=c1c(F)cn(C2CCCO2)c(=O)n1Cc1ccccc1Cl (centres undefined),-1.3%
15,COCC1CCN(C(=O)C2CCC(=O)N(CC3CCCCC3)C2)CC1 (centres undefined),4.4%
16,CCn1c(CSc2nncn2-c2ccc(OC)cc2)nc2cc(S(=O)(=O)N(C)C)ccc21,6.6%
17,FC(F)(F)c1nnc2c3ccccc3c(Cl)nn12,-3.6%
18,CC(C)Oc1ccc(CN2CCC(n3nccc3NC(=O)c3cccnc3)CC2)cc1,-5.5%
19,Cc1ccc(S(=O)(=O)N2CCN(CC(=O)N/N=C/c3cc([N+](=O)[O-])ccc3Cl)CC2)cc1,14.9%
20,COc1cc(C2CC(=O)Oc3cc(OC)c(OC)c(OC)c32)cc(OC)c1OC (centres undefined),-2.2%
21,CC1=C(C)C(=O)OC(C(C)C2CCC3C4CC=C5CC(OC6OC(COC7OC(CO)C(O)C(O)C7O)C(O)C(O)C6O)CC(O)C5(C)C4CCC23C)C1 (centres undefined),9.3%
22,CCOc1ccc(NC(=O)COC(=O)C2CCC(=O)N2)c([N+](=O)[O-])c1 (centres undefined),1%
